# Assay results taken from PubChem BioAssay (NCI).
# “And” between values parts separate entries of the source, which are not always exact repeats. Equal entries are not always repeated. About 83,000 compounds went through this panel and 20% of them were active in at least one assay; those are over-represented in the sample as a whole.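 Growth was measured after 48 h exposure to one concentration of compound in 96-well plates. Values under 10 count as active.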 The source made the active and inactive calls.
# Tests used:
# Experiment in all cases: NCI-60 one-dose screen, 48 h (100 = growth as untreated, 0 = no growth, -100 = all killed)
# Conditions in all cases: 10 µM unless noted
# HCT-15 colon = system: HCT-15 colon
# HT29 colon = system: HT29 colon
# SNB-75 CNS = system: SNB-75 CNS
# SNB-19 CNS = system: SNB-19 CNS
# U251 CNS = system: U251 CNS
# PC-3 prostate = system: PC-3 prostate
# SK-MEL-5 melanoma = system: SK-MEL-5 melanoma
# UACC-62 melanoma = system: UACC-62 melanoma
# LOX IMVI melanoma = system: LOX IMVI melanoma
# SK-MEL-28 melanoma = system: SK-MEL-28 melanoma
# SK-MEL-2 melanoma = system: SK-MEL-2 melanoma
# SN12C renal = system: SN12C renal
# UO-31 renal = system: UO-31 renal
# TK-10 renal = system: TK-10 renal
# ACHN renal = system: ACHN renal
# CAKI-1 renal = system: CAKI-1 renal
# A498 renal = system: A498 renal
# CCRF-CEM leukemia = system: CCRF-CEM leukemia
# MOLT-4 leukemia = system: MOLT-4 leukemia
# EKVX NSCLC = system: EKVX NSCLC
Compound,growth (HCT-15 colon),growth (HT29 colon),growth (SNB-75 CNS),growth (SNB-19 CNS),growth (U251 CNS),growth (PC-3 prostate),growth (SK-MEL-5 melanoma),growth (UACC-62 melanoma),growth (LOX IMVI melanoma),growth (SK-MEL-28 melanoma),growth (SK-MEL-2 melanoma),growth (SN12C renal),growth (UO-31 renal),growth (TK-10 renal),growth (ACHN renal),growth (CAKI-1 renal),growth (A498 renal),growth (CCRF-CEM leukemia),growth (MOLT-4 leukemia),growth (EKVX NSCLC)
N#C/C(=C1C=C/C(=N/O)C(Br)=C/1)c1ccccc1,23.1% (inactive),8.98% (active),23% (inactive),94.9% (inactive),26.5% (inactive),4.02% (active),53.6% (inactive),33.1% (inactive),1.02% (active),61.3% (inactive),-22.3% (active),32.7% (inactive),36.7% (inactive),45% (inactive),24.5% (inactive),15.1% (inactive),63.7% (inactive),4.04% (active),18.5% (inactive),–
Clc1ccc(SSc2ccc(Cl)cc2)cc1,98.8% (inactive) and 92.4% (inactive),98.1% (inactive) and 98.2% (inactive),74.4% (inactive) and 67% (inactive),93.7% (inactive) and 89.2% (inactive),93.4% (inactive) and 61% (inactive),87.3% (inactive) and 46.5% (inactive),105% (inactive) and 73.3% (inactive),96.9% (inactive) and 95.8% (inactive),97.6% (inactive) and 7.12% (active),96.9% (inactive) and 103% (inactive),101% (inactive) and 111% (inactive),–,85% (inactive) and 46.7% (inactive),88% (inactive) and 106% (inactive),99.4% (inactive) and 99.7% (inactive),95.8% (inactive) and 94.5% (inactive),–,97.9% (inactive),98.6% (inactive),103% (inactive) and 68.6% (inactive)
O=Nc1ccc(O)cc1,89.3% (inactive) and 92.3% (inactive),97.4% (inactive) and 97.5% (inactive),95.6% (inactive),106% (inactive) and 99.3% (inactive),101% (inactive) and 94.2% (inactive),85.1% (inactive) and 90% (inactive),98% (inactive) and 109% (inactive),90.2% (inactive) and 93.4% (inactive),90.8% (inactive) and 82.3% (inactive),113% (inactive),96.7% (inactive) and 109% (inactive),96.1% (inactive) and 97.3% (inactive),90.7% (inactive) and 62.9% (inactive),–,81.3% (inactive) and 75% (inactive),97.9% (inactive),122% (inactive) and 130% (inactive),75.4% (inactive) and 56.1% (inactive),82.5% (inactive) and 89.2% (inactive),91.6% (inactive) and 105% (inactive)
COc1cc2nc(N3CCC[C@@H](NC(=O)C4COc5ccccc5O4)C3)nc(N)c2cc1OC (some centres undefined),101% (inactive) and 97.1% (inactive),109% (inactive) and 97.7% (inactive),83.3% (inactive) and 90.3% (inactive),107% (inactive) and 102% (inactive),93.3% (inactive) and 84.2% (inactive),92.9% (inactive) and 94.2% (inactive),99.5% (inactive) and 96.7% (inactive),103% (inactive) and 104% (inactive),100% (inactive) and 94.7% (inactive),102% (inactive) and 98.7% (inactive),112% (inactive) and 107% (inactive),104% (inactive) and 103% (inactive),85.7% (inactive) and 65.2% (inactive),98.6% (inactive) and 89.7% (inactive),103% (inactive) and 96.4% (inactive),92% (inactive) and 89.6% (inactive),99.4% (inactive) and 83.5% (inactive),–,88% (inactive) and 94.3% (inactive),–
